Laboratory results: PubChem BioAssay (Tox21)
Records with an inconclusive call do not appear. Activity calls are given as the source filed them. Unless noted, the call rests on the fitted dose curve; in most records, active means well fitted curve in the direction sought with a large enough effect in the repeat runs; inconclusive means weak or mixed curves; inactive means no such curve, though single readings can be large; an effect the other way counts as inactive or inconclusive.

Legend:
[1] = qHTS assay to identify small molecule antagonists of the estrogen related receptor (ERR) signaling pathway from Tox21 library - cell viability counter screen (AID 1224834); details: ERR reporter cells viability, CellTiter-Fluor, 17.5 h; series mostly up to 92.4 µM; further: nearly all actives have a fitted effect of over 30% in size
Procedure, shortened: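 CellTiter-Fluor fluorescence measured; ERR cells; 17.5 h compound incubation at 37 C; 30 min reagent step.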

[2] = qHTS assay to identify small molecule agonists of the constitutive androstane receptor (CAR) signaling pathway - cell viability counter screen (AID 1224836); details: HepG2-CYP2B6-hCAR viability, CellTiter-Fluor, 23 h, PK11195 added to every well; series mostly up to 92.4 µM; further: nearly all actives have a fitted effect of over 45% in size
Procedure, shortened: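 Fluorescence from CellTiter-Fluor indicates live cells after 23 h exposure. The human hepatoma line expresses hCAR and a CYP2B6-2.2kb reporter. Incubation medium contains 0.75 uM PK11195 (final).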

[3] = qHTS assay to identify small molecule antagonists of the constitutive androstane receptor (CAR) signaling pathway - cell viability counter screen (AID 1224837); details: HepG2-CYP2B6-hCAR viability, CellTiter-Fluor, 23 h, co-treated with 50 nM CITCO; series mostly up to 92.4 µM; further: nearly all actives have a fitted effect of over 45% in size
Procedure, shortened: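 Using CellTiter-Fluor, viability is scored in HepG2 cells stably carrying hCAR and a 2.2kb CYP2B6 reporter after 23 hr compound exposure across 15 concentrations, with CITCO present at 50 nM.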

[4] = biological target: Nuclear receptor subfamily 1 group I member 3 (Homo sapiens) (UniProt Q14994); test: qHTS assay to identify small molecule antagonists of the constitutive androstane receptor (CAR) signaling pathway (AID 1224838); details: HepG2-CYP2B6-hCAR luciferase, CITCO-stimulated, 24 h; series mostly up to 92.4 µM;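 further: HepG2 cells stably expressing hCAR with CYP2B6 luciferase reporter stimulated by CITCO; nearly all actives have a fitted effect of over 40% in size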
Sequence of Nuclear receptor subfamily 1 group I member 3 (Homo sapiens) (Q14994 whole entry, looked up): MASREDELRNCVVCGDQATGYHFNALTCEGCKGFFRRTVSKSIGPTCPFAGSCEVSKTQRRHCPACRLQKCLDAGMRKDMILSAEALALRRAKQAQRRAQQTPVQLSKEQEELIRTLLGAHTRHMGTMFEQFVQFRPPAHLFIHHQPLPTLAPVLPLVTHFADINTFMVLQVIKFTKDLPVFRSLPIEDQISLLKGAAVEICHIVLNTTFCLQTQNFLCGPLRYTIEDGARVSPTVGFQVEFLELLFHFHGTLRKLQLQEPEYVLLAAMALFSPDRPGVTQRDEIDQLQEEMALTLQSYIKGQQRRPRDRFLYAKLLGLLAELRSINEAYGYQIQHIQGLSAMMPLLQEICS
Procedure, shortened: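 Reporter luminescence was quantified after 24 h exposure of hCAR/CYP2B6-2.2kb double-stable HepG2 cells to compounds at 15 concentrations in the presence of 50 nM CITCO final.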

[5] = qHTS assay to identify small molecule antagonists of the estrogen related receptor signaling pathway with the pleiotropic PPARgamma coactivator (PGC) from Tox21 10K library - cell viability counter screen (AID 1224840; active means well fitted cell-killing curve with a large enough effect in the repeat runs, not every such curve was filed as active; further: nearly all actives have a fitted effect of over 40% in size); details: PGC/ERR reporter cells viability, CellTiter-Fluor, 17.5 h; series mostly up to 92.4 µM
Procedure, shortened: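 Here the PGC/ERR cells serve as a cytotoxicity control: they are exposed to compounds for 17.5 hours at 37 C, and live-cell signal is quantified using CellTiter-Fluor fluorescence.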

[6] = qHTS assay to identify small molecule antagonists of the estrogen related receptor signaling pathway with the pleiotropic PPARgamma coactivator (PGC) from Tox21 10K library (AID 1224841; call rule not given here; further: actives are mostly falling curves and most rising ones were filed inactive; nearly all actives have a fitted effect of over 50% in size); details: PGC/ERR reporter cell line, ONE-Glo luciferase, 18 h; series mostly up to 92.4 µM
Procedure, shortened: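 Each well held 2,000 PGC/ERR cells, pre-incubated six hours (37 C, 5% CO2). Test substances in DMSO were added by pin tool and left for 18 h at 37 C before luciferase detection by One-Glo.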

[7] = qHTS assay to identify small molecule agonists of the estrogen related receptor signaling pathway with the pleiotropic PPARgamma coactivator (PGC) from Tox21 10K library (AID 1224842); details: PGC/ERR reporter cell line, luciferase ONE-Glo, 18 h; series mostly up to 92.4 µM; further: nearly all actives have a fitted effect of over 15% in size
Procedure, shortened: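 PGC/ERR reporter cell line, 2,000 cells per well, incubated 6 h at 37 C before 23 nL compound in DMSO was added. After 18 h at 37 C, One-Glo luminescence read following 30 min at room temperature.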

[8] = qHTS assay to identify small molecule agonists of the hypoxia (HIF-1) signaling pathway - cell viability counter screen (AID 1224844; calls by dose curve; further: nearly all actives have a fitted effect of over 50% in size); details: HRE-bla ME-180 viability, CellTiter-Glo luminescence, 17 h; series mostly up to 76.8 µM
Procedure, shortened: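 Multiplexed with the HRE beta-lactamase assay, this viability read used CellTiter-Glo luminescence (30 min, RT) on HRE-bla ME-180 cells treated 17 hrs with compounds in 0.5% dialyzed FBS medium.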

[9] = qHTS assay to identify small molecule agonists of H2AX (AID 1224845; active means well fitted activation curve with a large enough effect in the signal ratio in the repeat runs, not every such curve was filed as active; the % refers to the signal ratio); details: CHO-K1 phospho-H2AX Ser139 HTRF, 3 h; series mostly up to 154 µM
Procedure, shortened: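 Wild-type CHO-K1 cells, plated overnight, exposed 3hr at 37C to 15 concentrations (0.76% DMSO final). Lysed, then HTRF anti-pH2AX (S139) cryptate and anti-H2AX-d2 antibodies, 24 hr room temperature; 665/620 nm emission read.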

[10] = qHTS assay to identify small molecule agonists of the hypoxia (HIF-1) signaling pathway (AID 1224846; active means well fitted activation curve with a large enough effect in the signal ratio in the repeat runs, not every such curve was filed as active; the % refers to the signal ratio); details: HRE-bla ME-180 cells, beta-lactamase ratio, 17 h; series mostly up to 76.8 µM
Procedure, shortened: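 Hypoxia-pathway activation was scored as increased beta-lactamase from an HRE-controlled reporter in ME-180 cells; plated at 2,000 cells per well with 0.5% dialyzed FBS, they were exposed 17 hrs to compounds and then given CCF4-AM.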

[11] = qHTS assay to identify small molecule agonists of H2AX - cell viability counter screen (AID 1224847; calls by dose curve; further: top concentration of the series differs between compounds; nearly all actives have a fitted effect of over 30% in size); details: CHO-K1 viability, CellTiter-Glo luminescence, 3 h; series mostly up to 154 µM
Procedure, shortened: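 Viability of CHO-K1 (wild type) cells after 3 hr compound exposure was measured by CellTiter-Glo luminescence.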

[12] = qHTS assay to identify small molecule antagonists of the estrogen related receptor (ERR) signaling pathway from Tox21 library (AID 1224848); details: ERR reporter cell line, luciferase antagonist mode, 18 h; series mostly up to 92.4 µM; further: nearly all actives have a fitted effect of over 50% in size
Procedure, shortened: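 Luminescent reporter read-out (ONE-Glo) from NTP's ERR cell line after 18 h treatment at 37 C with DMSO-dissolved Tox21 compounds; cells pre-plated 6 h beforehand at 2,000 per well.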

[13] = qHTS assay to identify small molecule agonists of the estrogen related receptor (ERR) signaling pathway from Tox21 library (AID 1224849; calls by dose curve; further: nearly all actives have a fitted effect of over 15% in size); details: ERR reporter cell line, ONE-Glo luciferase, 18 h; at 92.4 µM (top of the series) unless noted
Procedure, shortened: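 Six hours post-seeding at 37 C/5% CO2, ERR cells receive DMSO-solubilised compounds; after 18 h at 37 C, ONE-Glo reagent is applied and luminescence recorded.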

[14] = qHTS RealTime-Glo MT Cell Viability Assay in HepG2 cells - 24 hour (AID 1224867); details: RealTime-Glo luminescence; series mostly up to 76.8 µM; further: nearly all actives have a fitted effect of over 50% in size
Procedure, shortened: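 Tox21 10K library screened in qHTS format on HepG2 cells carrying RealTime-Glo reagents. Compounds were added after a 5 h preincubation, and the luminescent signal from continuous culture was measured repeatedly during 40 h treatment.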

[15] = qHTS RealTime-Glo MT Cell Viability Assay in HEK293 cells - 32 hour (AID 1224868); details: RealTime-Glo luminescence; series mostly up to 76.8 µM; further: nearly all actives have a fitted effect of over 50% in size; further: potency means the concentration at half of the fitted maximal effect
Procedure, shortened: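 Luminescence generated by NanoLuc from substrate produced by living HEK293 cells served as the viability signal. Each value reflects the reading at its stated time point during continuous 40 h compound exposure at 37 C.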

[16] = A CellTox Green Cytotoxicity Assay to monitor cytotoxicity in HEK293 cells - 0 hour (AID 1224869); details: CellTox Green fluorescence; series mostly up to 76.8 µM; further: nearly all actives have a fitted effect of over 50% in size
Procedure, shortened: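 Seeding of HEK293 cells together with cytotoxicity dye preceded a 5 h incubation at 37 C/5% CO2. Test compounds in DMSO were then added and fluorescence monitored across 40 h.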

[17] = biological target: Thyrotropin receptor (Homo sapiens) (UniProt P16473); test: qHTS assay to identify small molecule agonists of the thyroid stimulating hormone receptor (TSHR) signaling pathway (AID 1224843; calls by dose curve; further: nearly all actives have a fitted effect of over 45% in size); details: TSHR-HEK293 cells, cAMP HTRF, agonist mode, 30 min; series mostly up to 92.4 µM
Sequence of Thyrotropin receptor (Homo sapiens) (P16473 whole entry, looked up): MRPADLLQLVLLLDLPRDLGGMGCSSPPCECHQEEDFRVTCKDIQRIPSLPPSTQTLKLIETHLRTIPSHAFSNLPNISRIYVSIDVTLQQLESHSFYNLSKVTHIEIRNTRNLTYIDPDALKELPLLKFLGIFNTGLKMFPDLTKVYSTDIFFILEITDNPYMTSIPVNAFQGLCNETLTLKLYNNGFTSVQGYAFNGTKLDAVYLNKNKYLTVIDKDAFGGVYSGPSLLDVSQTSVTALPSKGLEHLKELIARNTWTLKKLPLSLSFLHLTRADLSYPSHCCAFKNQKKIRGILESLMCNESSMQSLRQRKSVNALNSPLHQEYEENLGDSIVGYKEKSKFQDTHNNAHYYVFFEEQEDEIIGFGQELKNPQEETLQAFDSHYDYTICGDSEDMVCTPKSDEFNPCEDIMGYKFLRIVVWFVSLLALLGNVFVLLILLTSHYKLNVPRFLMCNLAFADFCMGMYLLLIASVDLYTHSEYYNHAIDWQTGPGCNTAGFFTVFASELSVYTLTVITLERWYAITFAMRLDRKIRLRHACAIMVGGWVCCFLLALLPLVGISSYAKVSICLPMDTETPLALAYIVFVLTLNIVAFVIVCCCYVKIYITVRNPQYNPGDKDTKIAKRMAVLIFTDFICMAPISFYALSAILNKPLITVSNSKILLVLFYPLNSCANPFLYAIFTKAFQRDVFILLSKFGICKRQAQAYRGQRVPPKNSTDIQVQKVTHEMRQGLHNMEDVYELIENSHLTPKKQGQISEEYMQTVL
Procedure, shortened: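 Steps: seed 800 TSHR-HEK293 cells per well; add test compound and hold 30 min at ambient temperature; dispense cAMP-d2 then anti-cAMP cryptate; incubate 1 h at ambient; measure fluorescence intensity.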

[18] = biological target: Luciferin 4-monooxygenase (Photinus pyralis) (UniProt P08659); test: qHTS assay to identify small molecule inhibitors of firefly luciferase (AID 1224835); further: nearly all actives have a fitted effect of over 25% in size; details: purified P. pyralis luciferase, luminescence inhibition; series mostly up to 115 µM
Sequence of Luciferin 4-monooxygenase (Photinus pyralis) (P08659 whole entry, looked up): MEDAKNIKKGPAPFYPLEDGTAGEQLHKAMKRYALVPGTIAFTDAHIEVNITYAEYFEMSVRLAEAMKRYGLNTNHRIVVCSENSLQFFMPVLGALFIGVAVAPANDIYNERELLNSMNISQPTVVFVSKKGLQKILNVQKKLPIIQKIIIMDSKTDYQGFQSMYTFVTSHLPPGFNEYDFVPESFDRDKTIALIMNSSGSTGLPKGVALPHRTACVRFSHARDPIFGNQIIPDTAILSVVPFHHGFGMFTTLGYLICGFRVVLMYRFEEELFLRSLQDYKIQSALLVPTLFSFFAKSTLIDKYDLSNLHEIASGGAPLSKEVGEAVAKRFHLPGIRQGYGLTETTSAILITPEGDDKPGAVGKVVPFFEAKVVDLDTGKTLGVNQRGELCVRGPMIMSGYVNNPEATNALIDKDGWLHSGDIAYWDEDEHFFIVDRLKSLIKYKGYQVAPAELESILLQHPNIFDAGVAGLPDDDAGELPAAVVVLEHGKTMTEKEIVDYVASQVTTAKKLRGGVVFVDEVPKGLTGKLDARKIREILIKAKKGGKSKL
Procedure, shortened: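 Biochemical qHTS: compounds run as interplate titrations against purified firefly enzyme, with D-luciferin and ATP each at its KM concentration. Light output recorded by CCD imaging.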

[19] = biological target: Nuclear receptor subfamily 1 group I member 3 (Homo sapiens) (UniProt Q14994); test: qHTS assay to identify small molecule agonists of the constitutive androstane receptor (CAR) signaling pathway (AID 1224839); details: HepG2 hCAR CYP2B6-luciferase, agonist mode, 24 h; series mostly up to 92.4 µM;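 further: HepG2 cells stably carrying human CAR and a CYP2B6 luciferase reporter; nearly all actives have a fitted effect of over 15% in size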
Procedure, shortened: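 Stable hCAR/CYP2B6-2.2kb HepG2 line in DMEM with 10% FBS; compounds (15 concentrations) and 0.75 uM PK11195 final, 24 h at 37 C/5% CO2, then ONE-Glo luminescence after 30 min.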
On the % scale 0 is the no-effect control and ±100 the full control effect.

CC1=C2[C@H]3OC(=O)[C@@H](C)[C@@H]3CC[C@@]2(C)C=CC1=O
inactive: Potency [1] | Potency [2] | Potency [3] | Potency [4] | Potency [5] | Potency [6] | Potency [7] | Potency [8] | outcome [9] | outcome [10] | Potency [11] | Potency [12] | activity change, positive = activation [13] 5.47% [at 42.5 µM] | Potency [14] | Potency [15] | outcome [16]

COC1=CC(=O)O[C@@H](/C=C/c2ccccc2)C1
inactive: Potency [1] | Potency [2] | Potency [3] | Potency [5] | Potency [6] | Potency [17] | Potency [8] | outcome [9] | Potency [11] | Potency [12] | Potency [14] | Potency [15] | outcome [16]

CC(C)(N)Cc1ccc(Cl)cc1
inactive: Potency [18] | Potency [2] | Potency [3] | Potency [4] | Potency [19] | Potency [5] | Potency [17] | Potency [8] | outcome [10] | Potency [11] | Potency [14] | Potency [15] | outcome [16]

COC(=O)[C@@H](N)CCCN/C(N)=N/[N+](=O)[O-]
inactive: Potency [1] | Potency [2] | Potency [3] | Potency [5] | Potency [17] | Potency [8] | outcome [9] | Potency [11] | Potency [14] | Potency [15] | outcome [16]

CCCCS(=O)(=O)Cl
inactive: Potency [1] | Potency [2] | Potency [4] | Potency [19] | Potency [5] | Potency [6] | Potency [7] | Potency [17] | Potency [8] | outcome [9] | outcome [10] | Potency [11] | Potency [12] | activity change, positive = activation [13] -4.82% | Potency [14] | outcome [16]

CC1NCCOC1c1ccccc1 (configuration not stated)
inactive: Potency [1] | Potency [2] | Potency [4] | Potency [19] | Potency [5] | Potency [6] | Potency [7] | Potency [17] | Potency [8] | outcome [10] | Potency [11] | Potency [12] | activity change, positive = activation [13] 0.163% [at 42.5 µM] | Potency [14] | Potency [15] | outcome [16]

CCCC(C)C1(CC)C(=O)N=C(S)NC1=O (configuration not stated)
inactive: Potency [1] | Potency [2] | Potency [3] | Potency [4] | Potency [19] | Potency [5] | Potency [8] | outcome [9] | outcome [10] | Potency [11] | Potency [14] | Potency [15] | outcome [16]

CCC1(c2ccccc2)CCC(=O)NC1=O (configuration not stated)
inactive: Potency [1] | Potency [2] | Potency [3] | Potency [5] | Potency [17] | Potency [8] | outcome [9] | outcome [10] | Potency [11] | Potency [14] | Potency [15] | outcome [16]

C=C1C[C@@H]2[C@H](CC[C@]3(C)C(=O)CC[C@@H]23)[C@@]2(C)C=CC(=O)C=C12
inactive: Potency [1] | Potency [2] | Potency [4] | Potency [5] | Potency [6] | Potency [7] | Potency [17] | Potency [8] | outcome [9] | outcome [10] | Potency [11] | activity change, positive = activation [13] -24.3% [at 42.5 µM] | Potency [14] | Potency [15] | outcome [16]

BrCc1ccc(Br)cc1
inactive: Potency [18] | Potency [2] | Potency [3] | Potency [4] | Potency [19] | Potency [5] | Potency [17] | Potency [8] | outcome [9] | outcome [10] | Potency [11] | Potency [14] | Potency [15] | outcome [16]

COC[C@@H](NC(C)=O)C(=O)NCc1ccccc1
inactive: Potency [1] | Potency [2] | Potency [5] | Potency [6] | Potency [7] | Potency [17] | Potency [8] | outcome [9] | outcome [10] | Potency [11] | Potency [12] | activity change, positive = activation [13] 4.5% [at 42.5 µM] | Potency [14] | Potency [15] | outcome [16]

CCOP(=S)(OCC)SCCl
inactive: Potency [1] | Potency [2] | Potency [5] | Potency [17] | Potency [8] | outcome [10] | Potency [11] | Potency [14] | Potency [15] | outcome [16]

O=c1[nH]c2ccccc2n1C1CCNCC1
inactive: Potency [1] | Potency [3] | Potency [4] | Potency [19] | Potency [5] | Potency [17] | Potency [8] | outcome [9] | outcome [10] | Potency [11] | Potency [14] | Potency [15] | outcome [16]

C#CC(C)(C)O
inactive: Potency [1] | Potency [2] | Potency [4] | Potency [19] | Potency [5] | Potency [6] | Potency [7] | Potency [8] | outcome [9] | outcome [10] | Potency [11] | Potency [12] | activity change, positive = activation [13] -2.81% | Potency [14] | outcome [16]

Nc1c(Cl)c(F)nc(OCC(=O)O)c1Cl
inactive: Potency [1] | Potency [3] | Potency [4] | Potency [19] | Potency [5] | Potency [6] | Potency [7] | Potency [17] | Potency [8] | outcome [9] | outcome [10] | Potency [11] | Potency [12] | Potency [14] | Potency [15] | outcome [16]

CC(Cc1ccccc1)NCCn1cnc2c1c(=O)n(C)c(=O)n2C (configuration not stated)
inactive: Potency [2] | Potency [3] | Potency [5] | Potency [6] | Potency [7] | Potency [17] | Potency [8] | outcome [9] | outcome [10] | Potency [11] | Potency [12] | Potency [14] | outcome [16]
active: Potency [15] 21.6 µM
